Results: PubChem BioAssay (NCI)
Compounds without any hit were thinned out: in the full panel of roughly 83,000, 20% have a hit.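 Cells were grown in 96-well plates and exposed to the test compound at a single concentration for 48 hours; results are reported as percent growth, with values below 10 considered active.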 Unmarked numbers belong to inactive results. The source made the active and inactive calls.

Key:
Experiment in all cases: NCI-60 one-dose screen, 48 h (100 = growth as untreated, 0 = no growth, -100 = all killed)
Conditions in all cases: 10 µM unless noted
NCI-H23 lung = tested on: NCI-H23 lung
NCI-H226 lung = tested on: NCI-H226 lung
NCI-H322M lung = tested on: NCI-H322M lung
HOP-62 NSCLC = tested on: HOP-62 NSCLC
NCI-H460 lung = tested on: NCI-H460 lung
HOP-92 NSCLC = tested on: HOP-92 NSCLC
NCI-H522 lung = tested on: NCI-H522 lung
A549/ATCC NSCLC = tested on: A549/ATCC NSCLC
786-0 renal = tested on: 786-0 renal
COLO 205 colon = tested on: COLO 205 colon
DU-145 prostate = tested on: DU-145 prostate
K-562 leukemia = tested on: K-562 leukemia
MALME-3M melanoma = tested on: MALME-3M melanoma
MDA-MB-231 breast = tested on: MDA-MB-231 breast
RXF 393 renal = tested on: RXF 393 renal
SF-268 CNS = tested on: SF-268 CNS
SF-295 CNS = tested on: SF-295 CNS
SF-539 CNS = tested on: SF-539 CNS
UACC-257 melanoma = tested on: UACC-257 melanoma
M14 melanoma = tested on: M14 melanoma

SMILES	growth (NCI-H23 lung)	growth (NCI-H226 lung)	growth (NCI-H322M lung)	growth (HOP-62 NSCLC)	growth (NCI-H460 lung)	growth (HOP-92 NSCLC)	growth (NCI-H522 lung)	growth (A549/ATCC NSCLC)	growth (786-0 renal)	growth (COLO 205 colon)	growth (DU-145 prostate)	growth (K-562 leukemia)	growth (MALME-3M melanoma)	growth (MDA-MB-231 breast)	growth (RXF 393 renal)	growth (SF-268 CNS)	growth (SF-295 CNS)	growth (SF-539 CNS)	growth (UACC-257 melanoma)	growth (M14 melanoma)
C1CN(SSN2CCOCC2)CCO1	3.63% [100 µM] (active)	26.5% [100 µM]	59.3% [100 µM]	91.9% [100 µM]	10.8% [100 µM]	-0.94% [100 µM] (active)	-53.1% [100 µM] (active)	35.7% [100 µM]	-93% [100 µM] (active)	-70% [100 µM] (active)	3.92% [100 µM] (active)	15.2% [100 µM]	-53.1% [100 µM] (active)	-79.4% [100 µM] (active)	-62.6% [100 µM] (active)	-78.9% [100 µM] (active)	5.96% [100 µM] (active)	-37.6% [100 µM] (active)	49.6% [100 µM]	-7.16% [100 µM] (active)
CCC(C)N(CCNc1cc(OC)cc2cccnc12)CC(C)C (stereo not given)	86.5%	92.7%	95.2%	107%	98%	105%	82.8%	102%	117%	96.6%	112%	83.1%	119%	87.8%	122%	96.4%	110%	115%	99.8%	110%
Cc1cc(N2CCCCC2)cc(C)c1-c1csc(NC(=O)c2ccncc2)n1	45.1%	60.6%	78.2%	62.5%	66.9%	53.8%	44.1%	49.1%	77.5%	60.6%	77%	22.1%	59.7%	54.5%	77.6%	60%	22.5%	81.1%	33.2%	57.8%
N#Cc1nc(-c2ccc(F)cc2)oc1S(=O)(=O)N1CCOCC1	70.3%	81.7%	102%	101%	107%	94.6%	-33.8% (active)	107%	87.6%	-36.4% (active)	93.8%	7.52% (active)	1.99% (active)	83.2%	-27.8% (active)	114%	104%	66.7%	93.9%	54.2%
Cc1c(O)cc(-c2cnc(Nc3ccccc3)s2)c(O)c1C	87.1%	98.6%	96.6%	97.4%	99.3%	-64.4% (active)	83.4%	93.1%	107%	107%	105%	87.2%	107%	99.2%	99.5%	105%	98.9%	95%	106%	93.6%
Cc1cc(S(=O)(=O)/N=C(\N)n2nc(C)c(C)c2C)c(SCc2ccccc2)cc1Cl	54.6%	78.6%	86.2%	91.7%	81.2%	50.3%	17.2%	52.9%	77.2%	114%	98.1%	30.9%	94.1%	89.6%	72.9%	86.6%	54.3%	98.8%	73.4%	74.6%
COC(=O)C1Cc2ccccc2CN1C(=O)c1ccc2c(c1)Cc1ccccc1-2 (stereo not given)	35.9% [50 µM]	45.3% [50 µM]	68.2% [50 µM]	76.6% [50 µM]	34.4% [50 µM]	48.5% [50 µM]	18.5% [50 µM]	27.3% [50 µM]	54% [50 µM]	32.2% [50 µM]	59.8% [50 µM]	21.2% [50 µM]	17.7% [50 µM]	42.3% [50 µM]	51.2% [50 µM]	49.3% [50 µM]	30.2% [50 µM]	70.1% [50 µM]	29% [50 µM]	30.9% [50 µM]
CCCc1c(OC(=O)c2ccccc2)nc2[nH]c(=O)sc2c1C	99%	89.9%	101%	95.6%	103%	93.3%	87.4%	99.6%	106%	101%	106%	112%	95.1%	104%	101%	97.1%	102%	99%	98.5%	99.4%
CC(=O)N1N=C(c2ccc(Nc3nc(Nc4ccccc4)nc(Nc4ccccc4)n3)cc2)CC1c1ccccc1 (stereo not given)	94%	86%	84.9%	77.6%	86.7%	61.5%	89.3%	79.3%	86.8%	68.5%	97.6%	68.9%	78.7%	71.7%	137%	89.2%	85.6%	88.8%	113%	84.6%
O=C(NNC(=O)c1ccc(NC(=O)c2ccccn2)cc1)Nc1ccc([N+](=O)[O-])cc1	106%	94.2%	95.7%	96.1%	107%	96.7%	100%	100%	96.5%	114%	106%	107%	98%	103%	99.9%	95.5%	98.9%	60.9%	106%	100%
Cc1ccc(NC(=O)Cn2cc(CN3CCN(c4ccnc5cc(Cl)ccc45)CC3)nn2)cc1	90%	84.9%	97.7%	70.3%	92.2%	52.6%	87.3%	93.4%	96%	98.8%	102%	63.8%	100%	77.1%	88.5%	80.1%	86.3%	98.7%	103%	103%
Cn1c(=O)c2nc(/C=C/c3ccccc3)c(=O)[nH]c2n(C)c1=S	100%	101%	99.7%	100%	103%	98.1%	102%	107%	99.8%	121%	113%	105%	105%	105%	118%	105%	99.8%	104%	112%	103%
COc1ccc2c(c1)c(-c1nc(-c3c[nH]c4ccncc34)cs1)cn2C	46.3%	48.7%	-31% (active)	-82.7% (active)	-78.2% (active)	35.8%	-71.3% (active)	-85.9% (active)	-91.6% (active)	-81.7% (active)	-68% (active)	-60.8% (active)	-92.9% (active)	-81.8% (active)	-83.8% (active)	-78.7% (active)	-76.1% (active)	-96.9% (active)	-79% (active)	-84% (active)
N#Cc1ccc(O)c(C2=NCC(c3ccccc3)O2)c1 (stereo not given)	44.6%	68%	55.9%	29.7%	19.9%	60.6%	-12.8% (active)	32%	33.2%	36%	53.7%	23.4%	56.6%	46.4%	73.1%	47.2%	36.4%	61.2%	35.4%	41.8%
OB1OCc2cc(/C=C/c3cccc(C(F)(F)F)c3)ccc21	21.6%	-10.2% (active)	20.7%	-17.7% (active)	-10.1% (active)	-27.9% (active)	3.78% (active)	1.8% (active)	-27.2% (active)	25.6%	-6.62% (active)	11.4%	9.86% (active)	-33.9% (active)	-40.3% (active)	10.6%	7.3% (active)	-58.9% (active)	37.1%	-7.54% (active)
